From PubChem BioAssay
Activity calls are given as the source filed them.

How the values were obtained:
[1] = compound effects on lung adenocarcinoma cell viability – A549, calcein-AM fluorescence, 48 h, basal, profiling panel (AID 1162); conditions: higher = more signal
[2] = compound effects on differentiated 3T3-L1 adipocyte viability – cell-based, 3T3-L1 adipocytes, calcein-AM fluorescence, 48 h, basal, profiling panel (AID 1163); conditions: 3T3-L1 adipocytes viability, higher = more signal
[3] = compound effects on hepatocellular carcinoma cell viability – HepG2, calcein-AM fluorescence, 48 h, basal, profiling panel (AID 1164); conditions: higher = more signal
[4] = compound effects on multiple myeloma cell viability – MM1S, calcein-AM fluorescence, 48 h, basal, profiling panel (AID 1165); conditions: higher = more signal
[5] = calcein-AM signal in unstimulated myeloma cells – cell-based, calcein-AM fluorescence, 48 h, PK04 Diversity Set, profiling panel (AID 1166); conditions: RPMI8226 myeloma viability, higher = more signal;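 note: cells grown under basal conditions without added stimulus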
[6] = JC-1 mitochondrial signal, unstimulated HepG2 cells – cell-based, JC-1 fluorescence, 24 h, 100 nL compound, profiling panel (AID 1167); conditions: HepG2 mitochondrial potential, higher = more signal
[7] = JC-1 mitochondrial signal, unstimulated adipocytes – cell-based, JC-1 fluorescence, 3T3-L1 adipocytes, 24 h, 100 nL compound, profiling panel (AID 1168); conditions: JC-1 mitochondrial fluorescence, higher = more signal, called active from +8 up or from −8 down
[8] = JC-1 mitochondrial signal, unstimulated myeloma cells – cell-based, JC-1 fluorescence, RPMI8226, 24 h, 100 nL compound, profiling panel (AID 1169); conditions: JC-1 mitochondrial potential fluorescence, higher = more signal
[9] = JC-1 mitochondrial signal, unstimulated MM1S myeloma – cell-based, JC-1 fluorescence, 24 h, 100 nL compound, profiling panel (AID 1170); conditions: MM1S mitochondrial potential, higher = more signal
[10] = resazurin metabolic signal in A549 cells – cell-based, resazurin fluorescence, 24 h, PK04 Diversity Set, profiling panel (AID 1171); conditions: A549 viability, higher = more signal, called active from +8 up or from −8 down
Note: test concentration not given here.

SMILES	z-score [1]	z-score [2]	z-score [3]	z-score [4]	z-score [5]	z-score [6]	z-score [7]	z-score [8]	z-score [9]	z-score [10]
CCOC(=O)[C@H](CC(C)C)NC(=O)CCC1CC(OC(=O)NCCc2ccc(F)cc2)CC2(CCCC(COC(=O)NCCc3ccc(Cl)cc3)O2)O1 (stereo not given in full)	-0.977	0.248	-0.49	0.73	-1.23	-1.04	0.133 (inactive)	-0.0969	-0.232	0.608 (inactive)
CO[C@@H]1COC(=O)[C@H](CCSC)NC(=O)CC=C[C@@H](C)COC(=O)[C@H](C)NC(=O)CC=C[C@H]1C	0.205	0.0719	0.677	0.174	-0.0512	0.381	-0.225 (inactive)	-0.226	2.32	0.767 (inactive)
CON=Cc1ccc(C(=O)N2[C@H](c3ccc(C)cc3)[C@@H](C)CC[C@H]2C(=O)OC)cc1	0.281	0.0609	-0.296	0.336	0.0411	0.129	0.345 (inactive)	0.344	1.07	1.03 (inactive)
CCOC(=O)CCN1C(=O)[C@H]2[C@H]3[C@H](O)[C@H](O)CC(=NOCC(C)C)[C@H]3CC[C@H]2C1=O	0.0183	0.179	-0.268	0.324	-0.75	0.364	0.295 (inactive)	-0.324	-1.03	-0.86 (inactive)
CC(C)(C)N1C(=O)[C@H]2[C@H]3[C@H](O)C=CC(=O)[C@@H]3CC[C@H]2C1=O	-0.269	0.815	0.282	0.326	0.311	0.102	-0.211 (inactive)	-0.0172	1.19	0.0796 (inactive)
CC(=O)OC[C@H]1O[C@@H](ON=C(C)CCN2CCCc3nc(C)c(C)cc32)[C@H](OC(C)=O)[C@@H](OC(C)=O)[C@@H]1OC(C)=O	-0.984	0.191	-0.563	-1.05	-2.45	-0.0457	0.553 (inactive)	-0.572	-0.903	0.0264 (inactive)
COc1ccc(O[C@H]2C=C[C@@H](c3ccccc3)O[C@@H]2CON=CC[C@@H]2C=C[C@H](OC(C)=O)[C@@H](COC(C)=O)O2)cc1	0.0639	-0.0129	-0.555	0.306	-1.17	-1.33	-0.112 (inactive)	-0.0648	0.491	-0.247 (inactive)
COC(=O)CC=C[C@@H](C)[C@@H](C=NOC(C)CN1CCCc2nc(C)c(C)cc21)OC (stereo not given in full)	0.756	-0.274	0.125	0.0457	0.142	-0.16	0.111 (inactive)	-0.194	-0.259	-0.399 (inactive)
COc1ccc(COC(=O)NN=C2C[C@@H](O)[C@@H](O)[C@@H]3[C@@H]4C(=O)N(Cc5ccccc5)C(=O)[C@@H]4CC[C@H]23)cc1	0.203	0.649	-0.462	0.451	-1.27	0.646	-0.585 (inactive)	0.365	-0.592	1.03 (inactive)
COC(=O)[C@@H]1CC[C@H](C)[C@@H](c2ccc(C)cc2)N1C(=O)c1ccc(C=NO[C@@H]2O[C@H](COC(C)=O)[C@@H](OC(C)=O)[C@H](OC(C)=O)[C@H]2OC(C)=O)cc1	-1.3	0.216	-0.373	-0.82	-1.17	2.74	0.28 (inactive)	-0.139	0.155	0.855 (inactive)
CC(=O)OC[C@H]1O[C@H](C#Cc2ccccc2)C=C[C@@H]1OC(C)=O	-0.188	0.0552	-0.136	-3.51	-3.71	-1.65	0.458 (inactive)	-1.04	-2.48	-0.713 (inactive)
CCOC(=O)[C@H](CC(C)C)NC(=O)CCC1CC(OC(=O)NCCc2ccc(F)cc2)CC2(CCCC(COC(=O)NCC(c3ccccc3)c3ccccc3)O2)O1 (stereo not given in full)	0.0775	0.0775	-0.912	-0.325	0.497	-0.898	-0.516 (inactive)	0.872	-0.019	0.171 (inactive)
CON=C[C@@H](C)[C@H](OCc1ccccc1)C(C)C	-1.1	0.425	-0.0832	-0.43	-1.01	0.0714	0.634 (inactive)	-0.408	0.699	0.073 (inactive)
CCN1C(=O)[C@H]2[C@H]3[C@H](O)[C@H](O)CC(=NO[C@@H](C)c4cn([C@H](CO)Cc5ccccc5)nn4)[C@@H]3CC[C@H]2C1=O	-0.293	0.0248	-0.644	-1.59	-0.784	-0.559	-1.49 (inactive)	0.695	0.0117	-0.499 (inactive)
COC(=O)[C@H](C)NC(=O)CCC1CC(OC(=O)NCc2ccc3c(c2)OCO3)CC2(CCCC(COC(=O)NCC3CCCCC3)O2)O1 (stereo not given in full)	-0.374	-0.335	-0.653	-3.22	-0.103	-0.283	-0.183 (inactive)	0.34	-0.0549	0.619 (inactive)
CC(=O)O[C@H]1C2=CO[C@H](C)[C@H]3[C@H]4C5=C([C@H](O)[C@H]6O[C@H]6C5=O)[C@H](OC4C)[C@@]23C(=O)[C@@H]2O[C@@H]21 (stereo not given in full)	-1.7	-0.827	-3.46	-3.43	-3.37	-3	0.12 (inactive)	-0.871	-2.88	-2.43 (inactive)
COc1ccc(COC(=O)NN=C2C[C@@H](O)[C@@H](O)[C@@H]3[C@@H]4C(=O)N(c5cccc(Oc6ccccc6)c5)C(=O)[C@@H]4CC[C@@H]23)cc1	0.226	-0.518	-0.826	0.754	0.196	-0.767	-0.0215 (inactive)	0.587	-0.442	0.166 (inactive)
CCN1C(=O)[C@H]2[C@H]3[C@H](O)[C@H](O)CC(=O)[C@@H]3CC[C@H]2C1=O	0.111	0.0891	0.0082	-0.681	0.177	0.231	0.55 (inactive)	-0.0467	-0.22	-0.561 (inactive)
CCN1C(=O)[C@H]2[C@H]3[C@H](O)[C@H](O)CC(=NNC(=O)OCc4ccc(OC)cc4)[C@@H]3CC[C@H]2C1=O	-0.241	-0.0397	-0.112	0.0505	-0.788	-0.586	-0.66 (inactive)	-0.232	-0.0402	0.247 (inactive)
O=C1CCCC(C2=CCCCC2=O)C1 (stereo not given)	-0.965	-0.824	-0.114	0.322	0.652	0.512	-0.845 (inactive)	0.987	-0.857	-0.684 (inactive)
C[C@@H](ON=C1[C@H]2CCn3c(=O)n(-c4ccccc4)c(=O)n3[C@H]2[C@H](O)[C@@H]2O[C@H]12)c1cn([C@@H]2COC[C@H]2O)nn1	0.0219	-0.15	0.373	-0.289	-0.292	-0.377	-1.84 (inactive)	-0.0731	-0.696	0.0264 (inactive)
COC(=O)CC=C[C@@H](C)[C@@H](C=NOC[C@H]1O[C@H](c2ccccc2)C=C[C@@H]1Oc1ccc(OC)cc1)OC	0.0124	-0.701	-0.56	-0.831	-0.209	-1.05	-0.506 (inactive)	0.16	-0.327	1.06 (inactive)
C[C@H]1CC[C@H]2C(=O)OC(CO)CN2[C@@H]1c1ccc(Br)cc1 (stereo not given in full)	0.228	0.764	-0.592	-2.22	0.0966	0.292	-0.18 (inactive)	0.859	0.23	0.746 (inactive)
COc1cccc([C@H]2Oc3ccc(OC)cc3C(=NO[C@@H](C)c3cn([C@H](CO)Cc4ccccc4)nn3)[C@@H]2O)c1	-0.53	1.3	-0.55	0.738	-0.631	-1.22	-1.1 (inactive)	-0.722	0.339	-0.819 (inactive)
